# Measured values taken from PubChem BioAssay AID1259240 (Keith Lab, Institute of Cancer Science, University of …, 2017).
# Calls of active or inactive are those of the source. No stated cut-off is given here; in the data, active means fold change mostly below about -2 (no sharp cut-off); inactive means mostly above about -1.8.
# Test: modulation of TERT promoter-driven luciferase – cell-based, luciferase reporter, human, primary screen (AID 1259240)
# Details: A2780 TERT promoter luciferase reporter, 16 h; at 20 µM, fold versus average of vehicle-only wells
SMILES,fold change,outcome
COCCCNc1nc2c(-c3ccccc3)nnn2c2ccccc12,1.02 (inactive),
CC1CCC(NC(=O)C(=O)Nc2ccc3nc4n(c(=O)c3c2)CCCCC4)CC1 (centres undefined),1 (inactive),
COc1ccc(OC(C)c2nc(-c3ccc(OC)cc3)no2)cc1 (centres undefined),1.61 (inactive),
O=C(CC1(CC2=NS(=O)(=O)c3ccccc3N2)CCCC1)NCc1ccccc1,-1.27 (inactive),
O=C(Cn1ncc2c3ccccc3n(Cc3cccc(Cl)c3)c2c1=O)NCc1cccnc1,-1.25 (inactive),
CC(C)(C)NC(=O)CSc1nc(-c2ccc(F)cc2)cc(C(F)(F)F)n1,-1.59 (inactive),
O=C1C(=O)N(CC(=O)N2CCCCC2)c2ccccc21,1.04 (inactive),
Cc1nnc2ccc(N3CCC(C)CC3)nn12,1.03 (inactive),
O=C(COc1ccc(Cl)cc1)Nc1ccc2nc3n(c(=O)c2c1)CCCCC3,-1.27 (inactive),
COc1ccc(-c2nc(CSc3nc4ccncc4[nH]3)c(C)o2)cc1,-1.53 (inactive),
Cc1cc(C)n(-c2nc3cc(Cl)ccc3nc2Cl)n1,1.03 (inactive),
Cn1c(=O)c2c(SCC(=O)Nc3ccc([N+](=O)[O-])cc3)nc(-c3ccc(F)cc3)nc2n(C)c1=O,1.08 (inactive),
N=C1/C(=C/c2ccc(SCc3ccco3)o2)C(=O)N=C2SC=C(c3ccccc3)N12,-1.25 (inactive),
COc1ccc(OC(C)c2nc(-c3ccc(C)cc3)no2)cc1 (centres undefined),-1.29 (inactive),
Fc1ccccc1Nc1nc2ccccc2n2nnnc12,1.5 (inactive),
Cc1noc(C(=O)N2CCN(c3ccccc3)CC2)c1Cl,-1.23 (inactive),
CC1CN(C2=NC(=O)/C(=C/c3ccccc3Br)S2)CC(C)O1 (centres undefined),-1.41 (inactive),
CCN(CC)CCNc1nc2c(c(=O)[nH]c(=O)n2C)n1Cc1ccccc1Cl,-1.23 (inactive),
CC(C)Cc1nnc(NC(=O)CSc2nc(N)cc(=O)[nH]2)s1,,active
CCOC(=O)C1=C(CS(=O)(=O)c2ccc(Cl)cc2)NC(=O)NC1c1ccc(F)cc1 (centres undefined),1.41 (inactive),

SMILES,fold change,outcome
CCN1C(=O)/C(=c2\sc3nc(-c4cccc(C)c4)nn3c2=O)c2cc(Br)ccc21,-1.02 (inactive),
Cc1ccc(-c2noc(-c3ccccc3Cl)n2)cc1,-93.3 (active),
CC1CCN(S(=O)(=O)c2ccc3c(c2)N(CC(=O)NCCN2CCCC2)C(=O)CO3)CC1,-1.01 (inactive),
CCOP(=O)(OCC)C(Nc1ccccc1)c1ccco1 (centres undefined),1.02 (inactive),
C=CCOc1cccc(C2c3c(oc4ccccc4c3=O)C(=O)N2c2nc(C)c(C(C)=O)s2)c1 (centres undefined),1.02 (inactive),
CCOC(=O)C1CCN(c2c(N3CCN(CC)CC3)c(=O)c2=O)CC1,1.21 (inactive),
Cc1nnc(NC(=O)Cn2c(=O)sc3ccccc32)s1,-1.03 (inactive),
Cc1ccc(-c2n[nH]c3c2C(c2cccc([N+](=O)[O-])c2)NC3=O)cc1 (centres undefined),1.04 (inactive),
Cc1ccc2oc(-c3cc(NC(=O)c4ccc5c(c4)OCCO5)ccc3O)nc2c1,,active
O=C(O)CCC(=O)N1CCc2cc(S(=O)(=O)N3CCc4ccccc4C3)ccc21,1.93 (inactive),
Cc1ccc(S(=O)(=O)NCCOc2nc(N(C)C)nc(N3CCOCC3)n2)cc1,-1.03 (inactive),
CCOC(=O)C1=C(CS(=O)(=O)c2ccccc2)NC(=O)NC1c1ccccc1 (centres undefined),1.91 (inactive),
CC(C)CCNC(=O)C1CCC(CNS(=O)(=O)c2cccc3nsnc23)CC1 (centres undefined),-1.62 (inactive),
CCOC(=O)c1c(NC(=O)Nc2ccc(F)cc2)sc2c1CCN(C(=O)OCC)C2,-1.41 (inactive),
O=C(CSc1nc(-c2ccco2)cc(C(F)(F)F)n1)N1CCc2ccccc21,-1.91 (inactive),
Fc1ccc(Br)cc1C1C=C(c2cccnc2)Nc2ncnn21 (centres undefined),,inactive
COC(=O)c1nc2n(n1)C(c1cccc(Br)c1)C1=C(CCCC1=O)N2 (centres undefined),,inactive
O=C(Nc1ccc(S(=O)(=O)N2CCCC2)cc1)C1c2ccccc2Oc2ccccc21,-1.83 (inactive),
Cn1c(C(=O)NCCN2CCOCC2)cc2c(=O)[nH]c3ccccc3c21,1.17 (inactive),
